Source: PubChem
Sampled rows, rich in hits. Any-hit rate of the full collection: about 1%.
Fh CTSL1 inh = Fasciola hepatica cathepsin L1 inhibitors, primary screen, counter-screen for PFM18AAP inhibitor project, biochemical, QFRET, fluorogenic peptide substrate. recombinant F. hepatica cathepsin L1, Z-Leu-Arg-MCA fluorescence. 300,000 compounds, 0.49% hits. inhibition, % at 5.96 µM;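 active = inhibition above the mean of all tested compounds plus 3 SD, set per screening campaign, cut at about 17% in these data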
Yeast superoxide = reduction of superoxide in aged yeast, primary screen, HTS; S. cerevisiae aged cells, superoxide DHE fluorescence; hits give low values; superoxide response (% of plate mean), % at 10 µM; 330,000 compounds, 0.18% hits;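 active = superoxide response under a set limit, about three screen SD below normal, cut at about 65% in these data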;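 also: yeast aged for seven days with compound at 30 °C before DHE staining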
iPSC survival up = enhancers of single-cell hiPSC survival, primary screen, ATPlite luminescence | 100% = ROCK inhibitor wells, 0% = DMSO | survival enhancement, % at 20 µM | 360,000 compounds, 0.044% hits | AID 602274, 2012; in the data active = survival enhancement above about 18%;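 also: cells exposed to compounds for 16 hours before the ATP read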
V-ATPase pHluor = regulators of yeast V-ATPase proton pumping, primary screen, pHLuorin cytosolic pH fluorescence. response, % at 10 µM. S. cerevisiae. 350,000 compounds, 0.37% hits. AID 504577, 2011; in the data active = response mostly above about 7.3%, no sharp cut-off; inactive = mostly below about 5.4%; also: actives read high
Of the large screens only hits and unclear results are named; the others gave an inactive call.

Cc1nc(N2CCN(C(c3ccccc3)c3ccccc3)CC2)[nH]c(=O)c1C	none (no result: Fh CTSL1 inh, Yeast superoxide)
COc1ccc(C(=O)Nc2ccccc2C(=O)NC(C(=O)NCc2ccco2)C(C)C)cc1 (stereo not given)	Fh CTSL1 inh 48
CC(=O)N1C[C@@H](CO)[C@@H](N(C)C(=O)C2CCCCC2)C[C@H]1c1ccccc1	none (no result: Fh CTSL1 inh, Yeast superoxide, V-ATPase pHluor)
C/C(=N/Nc1nc(C)c(C)s1)c1cccc([N+](=O)[O-])c1	Fh CTSL1 inh 90
CSCCC(NS(=O)(=O)c1ccc2c(c1)oc(=O)n2C)C(=O)NCc1ccc(C)cc1 (stereo not given)	none
CC(C)[C@H](NC(=O)c1ccco1)C(=O)OCC(=O)Nc1ccccc1OC(F)F	none
COc1ccc(NC(=O)C2Cc3c(-c4ccccc4)ccnc3O2)cc1OC (stereo not given)	none (no result: Fh CTSL1 inh, Yeast superoxide, V-ATPase pHluor)
CCCNC(=O)Cn1c(=O)/c(=C\c2ccc(-c3cccc([N+](=O)[O-])c3)o2)s/c1=C\C(=O)C(C)(C)C	Fh CTSL1 inh 18
Cc1noc(C)c1NC(=O)N(C)C[C@H]1Oc2ccc(NS(=O)(=O)c3cn(C)cn3)cc2C(=O)N([C@H](C)CO)C[C@@H]1C	none (no result: Fh CTSL1 inh)
Cc1onc(-c2ccccc2)c1C(=O)NC1CCC(C)CC1 (stereo not given)	none (no result: Fh CTSL1 inh)
COc1ccc(C(=O)NCC(=O)OCC(=O)Nc2ccc(C)c(S(=O)(=O)N(C)C)c2)cc1OC	none
COC(=O)c1cc(S(=O)(=O)Nc2cc(S(=O)(=O)N(C)C)ccc2C)oc1C	none
Cc1cc(C)cc(NC(=O)COC(=O)CNC(=O)C2CCCCC2)c1	none (no result: Fh CTSL1 inh)
Cn1c(=O)c2cc(S(=O)(=O)NCCC(=O)NCCc3ccc(Cl)cc3)ccc2n(C)c1=O	V-ATPase pHluor 22
NC(=S)N/N=C/c1cn(-c2ccccc2)nc1-c1cccnc1	Fh CTSL1 inh 25
COc1ccc(CN(CCC(c2ccco2)C(C)C)C(C)=O)cc1OC (stereo not given)	none
O=C1c2cccc3cccc(c23)C(=O)C1(O)O	Fh CTSL1 inh 18
C=CCN(c1ccc(F)cc1)S(=O)(=O)c1cc(C(=O)NC2CC2)ccc1Cl	none (no result: Fh CTSL1 inh, Yeast superoxide)
O=C(COC(=O)CNC(=O)c1ccc(Cl)cc1)Nc1ccc(Cl)cn1	V-ATPase pHluor 13.2 (no result: Fh CTSL1 inh)
COc1ccc(C2=NN(C(N)=S)C(c3ccccc3)C2)cc1 (stereo not given)	Fh CTSL1 inh 55
Cc1ccc(C(=O)N/C(=C/c2ccco2)C(=O)OCN2C(=O)c3ccccc3C2=O)cc1	Fh CTSL1 inh 43
Cc1ccccc1C(=O)Nc1sc(C)c(C)c1C(=O)c1ccccc1	none
C=CCN(CC=C)Cc1c(C)[nH]c2ccc(C(=O)OCC)cc2c1=O	Fh CTSL1 inh 20
CC1(C)N=C(c2cccc(F)c2)C(=O)N1	V-ATPase pHluor 20
CC(=O)OCC(OC(C)=O)C(OC(C)=O)C(OC(C)=O)C(=O)Nc1ccccc1 (stereo not given)	none
O=C(CNS(=O)(=O)c1ccc2ccccc2c1)OCc1nnc(-c2ccccc2)o1	none
COc1ccc(NC(=O)CCOc2ccccc2F)cc1S(=O)(=O)N1CCCCC1	none (no result: Fh CTSL1 inh)
COC(=O)C1=NN(c2cccc3ccccc23)C2C(=O)N(c3ccccc3OC)C(=O)C12 (stereo not given)	Fh CTSL1 inh 19
COC(=O)c1cccc(N2C(=O)C(Cl)=C(N3CCOCC3)C2=O)c1	Fh CTSL1 inh 31.8
Cc1ccc2cc(NC(=O)c3ccccc3C)ccc2n1	none
COc1ccc(OCC(=O)c2c(O)c3ccccc3oc2=O)cc1	V-ATPase pHluor 16
CC1OC(CC(=O)O)CC2=C1C(=O)c1c(O)cccc1C2=O (stereo not given)	V-ATPase pHluor 117 (no result: Fh CTSL1 inh, Yeast superoxide)
COc1ccccc1C(=O)NC(=S)/C=C1/N(C)c2ccccc2C1(C)C	Fh CTSL1 inh 18.6
NC(=O)c1ccsc1NC(=O)c1ccc(S(=O)(=O)N2CCCCC2)cc1	Fh CTSL1 inh 37
COc1ccc(C(=O)Nc2ccccc2C(=O)NCCN2CCOCC2)cc1	Fh CTSL1 inh 23
CCC(C)(C)c1ccc(OCCCC[n+]2cccc(C)c2C)c(C(C)(C)CC)c1	Yeast superoxide 65
CCC(=O)N1CCC1(C)C(=O)NCc1ccc(SC)cc1 (stereo not given)	none (no result: Fh CTSL1 inh, Yeast superoxide, V-ATPase pHluor)
C=CCn1c(SCC(=O)N2CCOCC2)nc2scc(-c3ccco3)c2c1=O	none
COc1ccccc1CNC(=O)C12CC3CC(CC(C3)C1)C2	Yeast superoxide 62
CC(C)CC(NC(=O)C1CCC(=O)N1)C(=O)NC(CC(C)C)C(=O)N1CCCC1C(N)=O (stereo not given)	Fh CTSL1 inh 17
CN1C(=O)C(O)(CC(=O)/C=C/C=C/c2ccccc2)c2ccccc21 (stereo not given)	Fh CTSL1 inh 32
Cc1cccc(CS(=O)(=O)c2cn(CC(=O)N3CCOCC3)c3ccccc23)c1	none
COc1ccc(-c2nc(CN3CCC(C(=O)NC4CCCc5ccccc54)CC3)c(C)o2)cc1OC (stereo not given)	V-ATPase pHluor 13 (no result: Fh CTSL1 inh, Yeast superoxide)
COC(=O)c1cc(C(=O)NCCN2C(=O)S/C(=C\c3cccs3)C2=O)cc([N+](=O)[O-])c1	none
Cc1cccc(-n2c(=O)[nH]c3c(C(N)=O)nc(C(C)C)nc32)c1	Fh CTSL1 inh 17
COc1ccc(C(=O)Nc2ccc3c(c2)C(=O)c2ccccc2C3=O)cc1OC	none
CCO/C=C1\N=C(c2ccc(F)cc2)OC1=O	Fh CTSL1 inh 36
CC(=O)C1=C(C)N(Cc2ccccc2)C(=O)N[C@H]1c1ccco1	none
COc1cc(/C=C2\CCC(C3CCCC3)C2=O)cc(OC)c1OC (stereo not given)	Fh CTSL1 inh 27
O=C(CSc1ccccc1)Nc1cccnc1	V-ATPase pHluor 14
O=C1OC(c2ccccc2)=NC12CC2c1ccc(Cl)cc1 (stereo not given)	Fh CTSL1 inh 21
Cc1ccc(NC2=C(Cl)C(=O)OC2OC(=O)c2ccco2)c(C)c1 (stereo not given)	Fh CTSL1 inh 47.8
Cc1cc(C)c(NC(=O)c2ccccc2CCc2ccccc2)c(C)c1	Fh CTSL1 inh 17
CCc1ccccc1NC(=O)COc1cccc(-n2cnnn2)c1	none
O=C(Nc1sc2c(c1C(=O)N1CCOCC1)CCCCC2)c1cccnc1	Fh CTSL1 inh 19
C/C(=N\Nc1nc(N)cc(Cl)n1)c1cccc([N+](=O)[O-])c1	none
CCc1sc(C(C2C(=O)CC(C)(C)CC2=O)C2C(=O)CC(C)(C)CC2=O)cc1[N+](=O)[O-]	V-ATPase pHluor 8.1
O=S(=O)(c1cc(O)ccc1O)c1cccc2c(S(=O)(=O)c3cc(O)ccc3O)cccc12	none
O=C(NCc1ccccc1)c1ccc(CN(c2ccccn2)S(=O)(=O)c2ccccc2)cc1	none
Cc1ccc(C23CC4CC(CC(NC(=O)NN)(C4)C2)C3)cc1	Fh CTSL1 inh 28
COc1ccc(S(=O)(=O)NCc2ccc(C(=O)NCc3cccnc3)cc2)cc1	none (no result: iPSC survival up, V-ATPase pHluor)
CCCCc1cc(=O)oc2cc(OCc3cc(OC)c(OC)c(OC)c3)c(Cl)cc12	iPSC survival up 23
